In the supplement of paper PMC7156485 one finds cell number and H1.0 immunofluorescence intensity data, which are given here for 8 compounds.

Structures are written as SMILES. ± gives the standard deviation of the averaged measurements.

Conditions in all cases: concentration: 10 µM; 24 h
Assay [1] relates to HCC1569. Briefly: cell number relative to DMSO (% of DMSO); higher = more cells (less growth inhibition / toxicity). An outline of the steps: (§1)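 After 24 h at 37 °C with compounds at 10 µM, in triplicate, HCC1569 and TDF cells were fixed with 3.7% formaldehyde. Immunostaining used a rabbit anti-H1.0 antibody and an AlexaFluor 647 secondary, with DAPI, and six fields per well were imaged at ×10. H1.0 nuclear intensity or cell number is presented as percent of the plate control, from the median of replicates, with HCC1569 values smoothed for positional effects.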

Assay [2] deals with TDF. Described as above. An outline of the steps: as §1
In assay [3] the test system is TDF. Briefly: H1.0 immunofluorescence intensity relative to DMSO (% of DMSO); higher = stronger H1.0 induction, active = 120 or more. The procedure, abridged: as §1
Assay [4] has as its system HCC1569. Nature of the assay: H1.0 immunofluorescence intensity relative to DMSO (% of DMSO); higher = stronger H1.0 induction, active = 140 or more. The procedure, abridged: as §1
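For H1.0 immunofluorescence intensity relative to DMSO in this document: TDF is a line of transformed human dermal fibroblasts of mesenchymal origin.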
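For cell number relative to DMSO in this document: TDF denotes transformed human dermal fibroblasts of mesenchymal origin.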

For the compound `CCCn1c(=O)c2[nH]c(-c3ccc(OCC(=O)NCCN)cc3)nc2n(CCC)c1=O` [Xanthine amine congener], the values for the cell number in assay [1] and in assay [2] were 97.6 and 104, respectively. Also, the H1.0 immunofluorescence intensity is 98 (inactive) in assay [3] and 110 (inactive) in assay [4].
Take `CN(C)CCCN1c2ccccc2Sc2ccc(Cl)cc21.Cl` [Chlorpromazine.HCl]: the cell number in assay [1] worked out at 96.5; in assay [2] it was 99.7. The values for the H1.0 immunofluorescence intensity in assay [3] and in assay [4] were 106 (inactive) and 113 (inactive), respectively.
Taken in the same sequence, the figures for `COc1c(O)cc2c(c1O)C1OC(CO)C(O)C(O)C1OC2=O` (configuration not stated) [Bergenin] were 99, 107, 91.7 (inactive) and 93.5 (inactive).
As to `CCOC(=O)C1=C(C)NC(C)=C(C(=O)OC)C1c1cccc([N+](=O)[O-])c1` (configuration not stated) [Nitrendipine], the cell number in assay [1] came out at 97.8 ± 5.5; in assay [2] it was 101 ± 10. For the same compound, the figures for the H1.0 immunofluorescence intensity in assay [3] and in assay [4] were 101 (inactive) and 122 (inactive), respectively.
With `CC(CN(C)C)CN1c2ccccc2Sc2ccc(C#N)cc21` (configuration not stated), the cell number is 93.5 in assay [1] and 90.4 in assay [2]. The results for the H1.0 immunofluorescence intensity in assay [3] and in assay [4] were 118 (inactive) and 108 (inactive), respectively.
On to `Br.CN1C2CCC1CC(OC(=O)C(O)c1ccccc1)C2` (racemic) [DL-Homatropine hydrobromide], for which the cell number turned out to be 106 in assay [1] and 109 in assay [2]. In addition, the H1.0 immunofluorescence intensity in assay [3] was 91.5 (inactive); in assay [4], 85.8 (inactive).
The corresponding values for `CCN1CCCC1CNC(=O)c1cc(S(=O)(=O)CC)c(N)cc1OC` (configuration not stated) [Amisulpride] are 107, 84.5, 104 (inactive) and 96.7 (inactive).
Consider `NC(=O)c1cc[n+](CC2=C(C(=O)[O-])N3C(=O)C(NC(=O)C(c4ccccc4)S(=O)(=O)[O-])C3SC2)cc1.[Na+]` (configuration not stated) [Cefsulodin sodium salt hydrate], for which the cell number is 99.1 in assay [1] and 104 in assay [2]. Further, the H1.0 immunofluorescence intensity in assay [3] was 94.6 (inactive); in assay [4] it was 94.3 (inactive).
